Measurements reported in paper PMC4336329 (PLoS ONE, 2015).
Out of some 310,000 compounds screened, about 14,000 (4.5%) showed an effect of 50% or more. Effects have a minus sign here. For the sample, strong results were picked, then their nearest neighbours and some compounds at random.

target: human ether-à-go-go-related gene (hERG) potassium channel (human, UniProt Q12809); experiment: primary screen, population patch clamp on CHO cells stably expressing hERG; higher = less effect of the substance
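Further: peak tail current of the secondary pulse compared with the same well before compound.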

Chain of human ether-à-go-go-related gene (hERG) potassium channel (Q12809 whole entry, looked up): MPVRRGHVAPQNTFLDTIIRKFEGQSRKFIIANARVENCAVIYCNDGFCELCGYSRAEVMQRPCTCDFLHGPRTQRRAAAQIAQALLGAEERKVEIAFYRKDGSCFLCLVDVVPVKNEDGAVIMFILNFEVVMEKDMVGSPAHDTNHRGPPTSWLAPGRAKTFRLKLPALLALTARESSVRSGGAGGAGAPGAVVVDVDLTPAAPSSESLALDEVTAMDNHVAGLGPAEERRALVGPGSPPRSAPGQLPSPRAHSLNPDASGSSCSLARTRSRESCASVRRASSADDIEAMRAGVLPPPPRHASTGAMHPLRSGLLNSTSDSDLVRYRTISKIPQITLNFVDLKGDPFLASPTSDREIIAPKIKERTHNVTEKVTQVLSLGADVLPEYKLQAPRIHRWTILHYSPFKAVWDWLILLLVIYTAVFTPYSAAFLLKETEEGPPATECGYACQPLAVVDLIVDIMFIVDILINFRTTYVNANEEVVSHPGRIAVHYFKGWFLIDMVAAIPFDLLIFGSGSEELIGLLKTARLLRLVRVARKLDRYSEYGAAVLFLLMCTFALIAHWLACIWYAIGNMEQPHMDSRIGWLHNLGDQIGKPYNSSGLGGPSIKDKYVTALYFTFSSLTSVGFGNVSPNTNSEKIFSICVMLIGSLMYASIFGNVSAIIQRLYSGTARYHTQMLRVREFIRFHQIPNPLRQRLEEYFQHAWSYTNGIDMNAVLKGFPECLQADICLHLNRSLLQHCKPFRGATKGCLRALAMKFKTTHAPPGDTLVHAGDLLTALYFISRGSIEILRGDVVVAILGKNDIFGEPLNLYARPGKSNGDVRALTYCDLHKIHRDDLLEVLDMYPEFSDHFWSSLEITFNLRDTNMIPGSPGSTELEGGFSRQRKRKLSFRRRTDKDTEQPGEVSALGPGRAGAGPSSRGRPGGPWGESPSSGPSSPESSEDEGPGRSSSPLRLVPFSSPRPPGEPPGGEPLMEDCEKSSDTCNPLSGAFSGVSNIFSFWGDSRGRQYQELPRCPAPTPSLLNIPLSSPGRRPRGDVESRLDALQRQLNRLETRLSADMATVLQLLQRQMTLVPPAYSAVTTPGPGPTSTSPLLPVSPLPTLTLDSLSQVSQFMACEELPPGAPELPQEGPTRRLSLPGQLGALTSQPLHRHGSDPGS

Row | Compound | hERG current change (%, negative = inhibition) at 10uM
1 | CCOC(=O)c1c(C)[nH]c(N=Nc2ccc(OC)cc2)c1C | -0.496%
2 | N#Cc1ccc(Nc2nc(-c3ccc(O)cc3O)cs2)cc1C(F)(F)F | 11.9%
3 | O=c1c2ccccc2n(Cc2ccc(Cl)cc2)c(=O)n1Cc1ccco1 | 4.77%
4 | CCOC(=O)C1CCN(c2c(NCCCN3CCN(Cc4ccccc4)CC3)c(=O)c2=O)CC1 | 3.6%
5 | Cc1c(NC(=O)CSc2nnnn2-c2ccc(F)cc2)c(=O)n(-c2ccccc2)n1C | -2.74%
6 | COc1ccc(CN2C(=O)c3ccccc3C(/C=N\OCc3ccc(C)cc3)C2=O)cc1 (centres unmarked) | 8.84%
7 | C/C(=N/NC(=O)CN1CCN(S(=O)(=O)c2ccc(Br)cc2)CC1)c1ccco1 | -68.9%
8 | O=C(CN1CCN(C(=O)c2ccc(-c3nc4ccccc4s3)o2)CC1)Nc1ccc(F)cc1 | -72.3%
9 | CCCCN(CC)CCCNC(=O)c1cn(CC)c2ccc(S(=O)(=O)N3CCc4ccccc4C3)cc2c1=O | -74.9%
10 | Cc1ccc(-c2n[nH]c(=O)c3ccccc23)cc1S(=O)(=O)NC(C)(C)C | 13.6%
11 | O=C(Nc1nc2ccccc2n1CCN1CCOCC1)c1ccc(Cl)cc1 | 1.72%
12 | O=C(c1ccccc1)N1CCN(Cc2ccc3c(c2)OCO3)CC1 | 11.5%
13 | C=CCN1C(=O)c2ccccc2C1(O)Cc1ccccc1 (centres unmarked) | 16.5%
14 | Cc1ccc(C(=O)OCC(=O)Nc2cc(S(C)(=O)=O)ccc2Cl)cc1S(=O)(=O)N1CCCCC1 | -26.9%
15 | COC(=O)C1=C(C(=O)OC)[C@@H]2N(C)c3ccc(OC)cc3[C@@]23C[C@@H](C(=O)OC)N(C(=O)c2ccc(Br)cc2)C3=N1 | -17.7%
16 | COc1ccc(/C=C2\N=C(c3ccccc3)N(c3ccc(C(=O)O)cc3)C2=O)cc1OC | 6.76%
17 | COc1ccc(C(CNC(=O)c2cc3c(s2)CCCC3)N2CCOCC2)cc1 (centres unmarked) | -23.5%
18 | CC(C)CNC(=O)C1CCN(S(=O)(=O)c2ccc(-n3cnnn3)cc2)CC1 | -55.3%
19 | Fc1ccc(-c2[nH]ncc2CN2CCN(c3ccc(F)cc3)CC2)cc1 | -44.5%
20 | CC(C)(C)C(=O)NCCCc1nc2ccccc2n1CCCOc1ccc(Cl)cc1 | -57.2%
21 | COc1ccc(/C=C/c2cc(-c3ccc(C)cc3)o[n+]2C)cc1.F[B-](F)(F)F | -77.1%
22 | CCn1nc(NS(=O)(=O)c2ccccc2)c2cc3cc(C)ccc3nc21 | 3.38%

Row | Compound | hERG current change (%, negative = inhibition) at 10uM
23 | Cc1ccc(OCCCCNC(C)(C)C)c([N+](=O)[O-])c1.O=C(O)C(=O)O | -4.42%
24 | COc1ccc(N(CC(=O)NCc2ccc3c(c2)OCO3)S(C)(=O)=O)cc1OC | 1.12%
25 | O=C(Nc1ccc(Cl)cc1)N1CCN(c2ccc3nnc(-c4ccc(F)cc4)n3n2)CC1 | -28.3%
26 | COc1cccc(=O)c2c(C)n(C)c(C)c12 | -24.7%
27 | C[C@]12CC[C@@H]3c4cc(O)c(O)cc4CC[C@H]3[C@@H]1CC[C@@H]2O | 24.1%
28 | Cc1ccc(C(=O)N/C(=C\C=C\c2ccccc2)C(=O)NCc2ccco2)cc1 | -50.3%
29 | CCCOc1ccc(C(=O)Nc2ccc(N3CCN(C(=O)c4ccco4)CC3)cc2)cc1 | 13.2%
30 | CCC(C)(C)n1nnnc1C(c1ccc2ncccc2c1)N1CCN2CCCC2C1 (centres unmarked) | -10.8%
31 | O.[I-].c1ccc2[nH]c(-c3cc[nH+]c4ccccc34)nc2c1 | -12.6%
32 | COc1ccc(S(=O)(=O)NCC(=O)N(CC(=O)NCc2ccco2)Cc2ccccc2)cc1 | -10.6%
33 | O=C(Nc1cccnc1Cl)c1cc2c(s1)-c1ccccc1OC2 | -3.48%
34 | CC(=O)N1CCCN(Cc2cn(-c3ccc(C)cc3)nc2-c2cccc(C)c2)CC1 | -43%
35 | COc1ccccc1C(=O)NC(=O)COc1cc(Cl)ccc1Cl | 0.882%
36 | CSCCCNC(=O)c1ccccc1OC1CCN(S(C)(=O)=O)CC1 | 1.38%
37 | COc1ccc(C(=O)NCCc2nc3cc([N+](=O)[O-])ccc3n2C)cc1 | -39.9%
38 | CCOC(=O)c1cc(-c2ccccc2)n(CC(=O)Nc2ccc(OC)cc2)c1C | 6.19%
39 | CCC(=O)c1ccc(OCC(=O)N(Cc2nnc(-c3ccccc3Cl)o2)C2CC2)cc1 | -67.2%
40 | O=C(Nc1ccccc1)/C(=C\c1ccc(F)cc1)NC(=O)c1ccco1 | 3.87%
41 | O=C(CCNC(=O)c1ccc([N+](=O)[O-])cc1)Nc1ccccc1N1CCCC1 | -34.6%
42 | FC(F)(F)c1cccc(Cn2c3[n+](c4ccc(C(F)(F)F)cc42)CCCCC3)c1.[Cl-] | -17.6%
43 | O=C(NCc1ccc(Cl)cc1)C(=O)Nc1nccs1 | 20.7%
44 | C=C1CCC[C@]2(C)C[C@H]3OC(=O)C(CN4CCOCC4)[C@H]3C[C@@H]12 (some centres unmarked) | 17.7%

Row | Compound | hERG current change (%, negative = inhibition) at 10uM
45 | O=C(NCC1CCCO1)c1ccc2c(=O)n(CC3CCCO3)c(=S)[nH]c2c1 (centres unmarked) | 6.52%
46 | O=C(CN1CC[n+]2c(-c3cccs3)csc21)c1ccc(-c2ccccc2)cc1.[Br-] | -54.3%
47 | CC(C)[C@H](NC(=O)c1ccco1)C(=O)N(C)Cc1c(F)cccc1Cl | -32.3%
48 | Cc1nn(CC2CCCCC2)c(N)c1-c1ccccc1 | -12.2%
49 | COc1ccc(NC(=O)C(NC(=O)CC2NC(=O)NC2=O)c2ccccc2)cc1 (centres unmarked) | -2.49%
50 | O=C(O)c1ccc(-n2nnnc2SCc2cccc(Br)c2)cc1 | 13.2%
51 | COc1ccc(OCC(=O)N2CCN(c3nnc(-c4ccccc4)c4ccccc34)CC2)cc1 | -64.4%
52 | COc1cc(OC)c(OC)cc1CN1CCN(S(=O)(=O)c2ccc(F)cc2)CC1.O=C(O)C(=O)O | -7.69%
53 | CCOC(=O)C1CCN(C(=O)COC(=O)c2ccccc2C(=O)c2ccc(Cl)cc2)CC1 | -50.4%
54 | CCCCN(CC)CCNC(=O)c1cc2cc3ccc(Cl)cc3nc2o1 | -72.5%
55 | COc1cc(C(CCN2CCCC2)c2c(OC)cc(OC)c3c(-c4ccccc4)cc(=O)oc23)cc(OC)c1OC (centres unmarked) | -70.8%
56 | CCCN(CC(=O)Nc1ccccc1OC)C(=O)Cc1ccc2c(c1)CCC2 | -18.1%
57 | CCN1CCN(C(=O)COc2cc(=O)n(CC)c3ccccc23)CC1 | -2.67%
58 | CN(C)c1ccc(/C=C/C=C/c2sc3ccccc3[n+]2C)cc1.[O-][Cl+3]([O-])([O-])[O-] | -42.6%
59 | Cc1ccc(S(=O)(=O)Nc2cccc(C(=O)NC3CCN(Cc4ccccc4)CC3)c2)cc1F | -80.6%
60 | COc1ccccc1NS(=O)(=O)/C=C/c1ccccc1 | -16.8%
61 | CC(=O)N1CCc2c(sc3c2c(=O)n(Cc2ccccc2)c(=O)n3CC(=O)NCC2CCCO2)C1 (centres unmarked) | -21.6%
62 | O=C1CC(N2CCN(C3CC(=O)N(CCc4ccccc4)C3=O)CC2)C(=O)N1CCc1ccccc1 (centres unmarked) | -6.78%
63 | O=C(Cc1cccs1)N/N=C/C=C/c1ccccc1[N+](=O)[O-] | -0.125%
64 | O=C(CN1C(=O)c2ccc([N+](=O)[O-])cc2C1=O)NC1CCCCCC1 | 1.09%
65 | O=C1C2C3c4ccccc4C(c4ccccc43)C2C(=O)N1Cc1ccco1 (centres unmarked) | 5.12%
66 | COc1ccc(/C(N)=N/OC(=O)c2ccc(C)c([N+](=O)[O-])c2)cc1 | -6.61%

Row | Compound | hERG current change (%, negative = inhibition) at 10uM
67 | CCCN(Cc1nnc(-c2ccccc2Cl)o1)C(=O)c1cc(S(=O)(=O)N2CCOCC2)ccc1F | -47.7%
68 | CCN(Cc1ccccc1)C(=O)c1ccccc1C | 1.76%
69 | Cc1ccc(NC(=O)c2sc(Cl)nc2-c2ccccc2)cc1 | 18.2%
70 | Cc1ccc(NC(=O)C2CCN(S(=O)(=O)c3ccc4c(c3)NC(=O)C(C)S4)CC2)c(C)c1 (centres unmarked) | -3.06%
71 | COc1ccc(C(C)(C)C)cc1NC(=O)C1C2C=CC(C2)C1C(=O)O (centres unmarked) | 12.5%
72 | Oc1ccccc1CNc1nccs1 | 21.3%
73 | CCNS(=O)(=O)c1ccc(CCC(=O)NCc2cccnc2)cc1 | 16.8%
74 | CC(=O)Nc1ccc(OCC(O)CNC2CCCC2)cc1.Cl (centres unmarked) | 6.24%
75 | CSc1ccc(CN2CCN(c3ccccc3C)CC2)cc1.O=C(O)C(=O)O | -54.5%
76 | CC(NC(=O)COC(=O)c1ccc(CO)cc1)C1CC2CCC1C2 (centres unmarked) | 7.65%
77 | CCOC(=O)C1(CCOc2ccccc2)CCN(S(=O)(=O)N(C)C)CC1 | -1.79%
78 | CCN(CC(=O)NCc1cccs1)S(=O)(=O)c1ccc([N+](=O)[O-])cc1 | -68.2%
79 | CCNc1ccc(C(=O)O)cc1N | 9.77%
80 | Cn1c(SCc2nc3ccccc3[nH]2)nnc1-c1cnccn1 | 10.2%
81 | O=C(O)c1cc(O)ccc1NC(=O)C1CCCO1 (centres unmarked) | -0.924%
82 | CCC(O)(CCN1CCCCC1)c1ccccc1 (centres unmarked) | -5.84%
83 | CCc1ccc(-c2nc(CN3CCC(C(=O)NCc4ccc(F)cc4)CC3)c(C)o2)cc1 | -50.5%
84 | CCC(C)(C)NC(=O)C(OC(=O)c1ccco1)c1ccccc1F (centres unmarked) | 13.4%
85 | CCOC(=O)C(NC(=O)CC)(Nc1ccc(S(=O)(=O)Nc2ncccn2)cc1)C(F)(F)F (centres unmarked) | 22.5%
86 | O=C(c1ccco1)N1CCN(C(=O)c2cc3cc([N+](=O)[O-])ccc3oc2=O)CC1 | -52.4%
